# Results: PubChem BioAssay (NCI)
# This is part of a sample that, as a whole, favours compounds with a hit. Of some 79,000 tested, about 15% had one in any assay. Values without a mark were called inactive. Activity calls are given as the source filed them. Cut-off read from the data, not from the text of the source: active = growth inhibition above about 70%; inactive = the rest.
# Assays:
# [1] = NCI Yeast Anticancer Drug Screen. Data for the rad50 strain (AID 155);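 note: 0% = growth of vehicle-only cultures of the same strain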; conditions: S. cerevisiae rad50 strain growth inhibition; at 50.0 µM; active compounds read high
# How it was run: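 Genetically altered yeast (DNA repair pathway); compound treatment; growth inhibition vs vehicle ctrl.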
# [2] = NCI Yeast Anticancer Drug Screen. Data for the mec2-1 strain (AID 157); conditions: S. cerevisiae mec2-1 strain, at 50.0 µM, active compounds read high
# How it was run: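 Readout is yeast growth inhibition, normalised to vehicle-treated controls, in the mec2-1 strain exposed to compound.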
# [3] = NCI Yeast Anticancer Drug Screen. Data for the sgs1 mgt1 strain (AID 161);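 note: 0% = growth of cultures given vehicle only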; conditions: S. cerevisiae sgs1 mgt1 strain, at 50.0 µM, active compounds read high
# How it was run: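 This yeast growth screen uses a strain with defined DNA-repair lesions; compound-treated growth is compared with vehicle-treated growth.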
# [4] = NCI Yeast Anticancer Drug Screen. Data for the cln2 rad14 strain (AID 165);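 note: 0% = growth equal to vehicle treated cultures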; conditions: S. cerevisiae cln2 rad14 strain, at 50.0 µM, active compounds read high
# How it was run: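 Relative to vehicle controls, growth inhibition of compound-treated cln2 rad14 yeast was recorded.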
# [5] = NCI Yeast Anticancer Drug Screen. Data for the bub3 strain (AID 167); conditions: S. cerevisiae bub3 mutant strain, at 50.0 µM, active compounds read high
# How it was run: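 Yeast carrying a defined mutation is treated with each compound, and growth is compared with that of vehicle-exposed cells to give inhibition.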
# [6] = NCI Yeast Anticancer Drug Screen. Data for the mlh1 rad18 strain (AID 175); conditions: S. cerevisiae mlh1 rad18 strain growth inhibition; at 50.0 µM; active compounds read high
# How it was run: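 Test agents were incubated with a yeast strain of defined genotype (DNA damage repair defect). Inhibition of growth was derived by comparison with vehicle-exposed cultures.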
SMILES,growth inhibition [1],growth inhibition [2] [%],growth inhibition [3],growth inhibition [4] [%],growth inhibition [5] [%],growth inhibition [6]
CCC1(CC)C(=O)NC(=O)[N]([Sn]([CH3])([CH3])[N]2C(=O)NC(=O)C(CC)(CC)C2=O)C1=O,-17.3%,-3.7,7.05%,-19.4,-1.3,-26.1%
CN1CCN(C)C12C=c1ccccc1=CC21CC1,5.05%,-15.9,-45.6%,-2.65,-39.9,-8.15%
COC(=O)CCCCCCCCCCN(CCCl)CCCl,39.6%,29.1,31.9%,26.2,21,67%
CCCOP1(=O)C=C(C)C(Cl)=C(C)C1 (stereo unspecified),33.5%,-4.6,20%,-1.45,-14.7,34.8%
COc1ccc(C)cc1C(=O)C[n+]1ccc2ccccc2c1,-10.4%,-0.8,-25.1%,-21.4,-6.5,0.15%
CC(=O)[CH-]C(C)=O.CC(=O)[CH-]C(C)=O.CC(=O)[CH-]C(C)=O.CCC(=O)O.[Zn+2].[Zn],-20.9%,-9.35,-18.4%,-38,-0.15,-26.3%
CCCCCCCCCCCCCCCC[As](CCCCCCCCCCCCCCCC)SCC1OC(OC(C)=O)C(OC(C)=O)C(OC(C)=O)C1OC(C)=O (stereo unspecified),-3.8%,3.45,6%,1,-20.1,-20.6%
CCOC(OCC)c1ccccc1.[C-]#[O+].[C-]#[O+].[C-]#[O+].[Cr],25.1%,21.4,33%,13.9,32.7,8.8%
Cc1ccc(C(=O)O[C@H](C(=O)O)[C@H](OC(=O)c2ccc(C)cc2)C(=O)O)cc1,18.1%,-4.05,-19.6%,10.4,2.6,-11.1%
NC(=O)c1cc(N(CCBr)CCBr)c([N+](=O)[O-])cc1[N+](=O)[O-],17.6%,1.25,17.6%,14.2,16.9,9.3%
CC1=C(C)C(=O)O[C@@H]([C@](C)(O)[C@]2(O)CC[C@@]3(O)[C@@H]4C[C@H]5O[C@]56CC=CC(=O)[C@]6(C)[C@H]4CC[C@]23C)C1,45.1%,64.7,43.8%,27.3,45.9,40.2%
O=C(Nc1c(O)[nH]c(=S)[nH]c1=O)c1ccco1,-24.1%,-4.8,-10.8%,-4.35,-13.2,-16%
C/C(=N\NS(=O)(=O)c1ccc(C)cc1)C(CN(C)C)C(c1ccccc1)c1c(O)c2ccccc2oc1=O (stereo unspecified),59.9%,42.2,65.2%,52.9,54.7,51.9%
C=Cn1nnnc1N,-3%,2.05,-10.3%,8.6,14.3,4.5%
C[N+]12CCC(c3ccccc3)(CC1)C(O)C2 (stereo unspecified),-14.6%,-4.75,2.1%,-5.15,2.8,8.1%
c1ccc(OP(Oc2ccccc2)(c2ccccc2)(c2ccccc2)c2ccccc2)cc1,6.05%,6.6,13.4%,-16.4,-5.1,-42.6%
CC(Br)CN(CC(C)Br)c1ccc(-c2ccccc2)cc1 (stereo unspecified),38.5%,30,12.6%,35.7,15.6,21.7%
C=[CH][Sn]([Cl])([Cl])[CH]=C.CN(C)P(=O)(N(C)C)N(C)C,28.5%,32.5,44.4%,28.1,53.3,54.1%
CNC1=C(C)C(=O)C2=C(C1=O)C(COC(N)=O)C1(OC)C3NC3CN21 (stereo unspecified),58.8%,53,52%,60.6,31.4,83.8% (active)
Clc1ccc(N=c2ccc3ccccc3[oH+]2)cc1.Clc1ccc(N=c2ccc3ccccc3[oH+]2)cc1.[Co],-5.05%,-25.4,14.8%,-59.2,-12.8,15.6%
CNC(=O)Oc1cccc2c(OC3OC(CO)C(O)C(O)C3O)cccc12 (stereo unspecified),-25.5%,19.4,-12.8%,-16.7,2.05,-23.9%

SMILES,growth inhibition [1],growth inhibition [2] [%],growth inhibition [3],growth inhibition [4] [%],growth inhibition [5] [%],growth inhibition [6]
CC(C)c1cc2c(cc1O)C1(C)CCCC(C)(C)C1=CC2=O (stereo unspecified),-1.65%,-28.9,-8.15%,-17,-5.8,-13.1%
Oc1ccccc1C=NC1CCCCC1.Oc1ccccc1C=NC1CCCCC1.[Ni+2],38.6%,-9.25,28.6%,-40.8,-0.1,-15.4%
CCC[As](=O)(O)Cc1ccccc1C,4.3%,-5.4,7.8%,-1.3,18,22.1%
[Se]=[Mo]=[Se],-10.2%,-8.3,-29.9%,-18,-7.05,-33.9%
Cc1cc(Nc2ccc(N(CCCl)CCCl)cc2)c(C)cc1O,31.7%,10,5.75%,-5.85,-4.15,6.8%
CC(C)(C)C1=C(Br)C(Br)(C(C)(C)C)OP1(=O)c1ccccc1 (stereo unspecified),7.9%,8.55,-22.9%,5.75,-5,-27.5%
COc1cc2c(cc1OC)CC[N+](C)=C2,5.65%,-6.5,13.8%,-2.45,-2.4,2.65%
COc1ccc2c(c1)CCC1C2CCC2(C)C1CCC21CCNP(=O)(N(CCCl)CCCl)O1 (stereo unspecified),72% (active),31.4,72.2% (active),23.3,22.4,38.7%
c1ccc(C2(N3CCOCC3)CSC2)cc1,-6.05%,-4.8,1.15%,-16.9,-44.6,-6.75%
COP(=O)(OC)C(O)C(Br)(Br)Br (stereo unspecified),28.6%,23.1,45.2%,34.8,11.7,23.8%
COc1cc(C=Nc2ccc(C(=O)O)c(O)c2)ccc1N(CCCl)CCCl,60.8%,15.1,65.2%,41,-3.95,48.8%
[C-]#[O+].[C-]#[O+].[C-]#[O+].[Cr].c1ccc([PH+](CC[As](c2ccccc2)c2ccccc2)CC[As](c2ccccc2)c2ccccc2)cc1,5.45%,-7.65,27.7%,2.6,11.1,38.9%
Cc1cccc(C#N)c1,3.55%,-26.1,1.2%,-1.4,-7,-0.05%
Cc1ccc(O)cc1Cl,-17.8%,-39,-20.6%,-7.65,-31.9,1.75%
COC(N)=O,-15.6%,-10.2,-16.9%,-15.9,-2.6,-8.3%
CN(C)P1(N(C)C)=NP(c2ccccc2)(c2ccccc2)=NP(N(C)C)(N(C)C)=N1,13.3%,20.9,47.5%,24.2,1.9,48.2%
CCCC(=O)[O-].CCCC(=O)[O-].N.N.N.N.[Co+3].[O-][Cl+3]([O-])([O-])[O-],-5.15%,-0.75,-48%,12.3,-5.1,-12.6%
N#CCc1ccc(CC#N)cc1,14.1%,-10.6,-2.8%,16.6,-5.1,1.45%
CCCCCCCCCCCCCCCCP(=O)(O)OP(=O)(O)OCC1OC(n2cnc3c(N)ncnc32)C(O)C1O (stereo unspecified),58.3%,53.2,88.2% (active),58.6,44.6,80.3% (active)
NCC(O)CSP(=O)(O)O (stereo unspecified),-10.9%,-9.85,-18.9%,24.5,-3.8,-0.6%
